Experimental data as given in ChEMBL document CHEMBL3988442, “University of Dundee, Small-Polar-MMV Screening Library” (2021).
Screen size: about 48,000 compounds; about 13,000 (27%) showed an effect of 50% or more. Some of the results follow.

Each compound was assayed on Wolbachia pipientis (assay: Anti-Wolbachia Cell-Based Screen). Conditions: 5 µM.
Assay type: functional
Design: scale not given: in the data most compounds retested in dose-response had high values
For COC1CCN(CCNC(=O)C2CCCCC2)CC1, the “Percent Effect” value was -3.467%. With O=S(=O)(N1CCCCC1)N1CCOC2(CCCC2)C1 the “Percent Effect” value was -3.647%. In the case of COc1ccc2c(c1)CCCN(C(C)C(=O)N1CCCC1)C2 (configuration not stated), the “Percent Effect” value is reported as 19.28%. In the case of O=C(Nc1ccc(F)cc1)C1CNCCN1C(=O)CSc1ccncc1 (configuration not stated), the “Percent Effect” value is reported as -2.751%. In the case of Cn1cnn(Cc2ccccc2F)c1=O, the “Percent Effect” value is reported as -4.03%. In the case of NC(=O)NC1(C(=O)N2CCc3c(Cl)cccc3C2)CCCCC1, the “Percent Effect” value is reported as -13.57%. With O=C(NC1CCc2nccn2C1)c1ccc(NC2CC2)nc1 (configuration not stated) the “Percent Effect” value was 9.006%. Cc1csc(CNC(=O)N(C)Cc2ccc3c(c2)OCO3)n1 was tested, and the “Percent Effect” value was -4.172%. In the case of O=C(c1noc2c1CCCC2)N1CCCC(c2nccs2)C1 (configuration not stated), the “Percent Effect” value is reported as 6.202%. In the case of Cc1ccoc1C(=O)NC1CCN(Cc2csc3c(F)cccc23)CC1, the “Percent Effect” value is reported as 2.463%. In the case of Cc1ccc(S(=O)(=O)N2CCN(CCC(N)=O)CC2)s1, the “Percent Effect” value is reported as 97.05%. With Cc1nc(C2CCCN(C(=O)c3ccc(Cn4cccn4)o3)C2)no1 (configuration not stated) the “Percent Effect” value was -2.072%. In the case of CC(C)(C)CC(=O)NCCn1nc(C2CCNC2)c2cccnc21.Cl (configuration not stated), the “Percent Effect” value is reported as 117.2%. For CN1CCC(Oc2ccc(NC(=O)c3ccccc3Br)cc2)CC1, the “Percent Effect” value was -1.249%. CCN(CCc1nc2cc(C)ccc2[nH]1)C(=O)[C@@H](N)COC was tested, and the “Percent Effect” value was 2.321%. In the case of Cc1ccccc1OCCC(=O)N1CCc2nc(C)n(C)c(=O)c2CC1, the “Percent Effect” value is reported as 7.029%. With O=C(NCCc1ccccc1)NCCN1CCC(c2cccs2)CC1 the “Percent Effect” value was 129.5%. For Cc1cccc(S(=O)(=O)N2C[C@@H]3OCCN(C(C)C)[C@@H]3C2)c1, the “Percent Effect” value was -15.31%. In the case of Cn1cc(S(=O)(=O)Nc2c(F)cccc2N2CCCC2)cn1, the “Percent Effect” value is reported as -10.22%. For Cc1nc(C)n(CC2CCCN2Cc2ncc(C(C)(C)C)o2)n1 (configuration not stated), the “Percent Effect” value was 109.1%. With CCCc1cc(C(=O)N(Cc2cccnc2)Cc2cccnc2)[nH]n1 the “Percent Effect” value was -21.08%. COCC1CN(C(=O)Nc2cc(C(F)(F)F)ccc2F)CCO1 (configuration not stated) was tested, and the “Percent Effect” value was -13.47%. With CS(=O)(=O)N1C[C@@H]2CC[C@H](C1)N(CCC(=O)NCc1ccco1)C2 the “Percent Effect” value was 6.139%. With CCOC(=O)[C@H]1[C@@H](O)C(=O)N(C)C12CCN(C(=O)OC)CC2 the “Percent Effect” value was 97.39%. For CCOc1ccc2ccccc2c1CNCC1CCS(=O)(=O)C1.Cl (configuration not stated), the “Percent Effect” value was -1.499%. For CCc1nc(C)c(C(=O)NCCNc2ncnc3sccc23)s1, the “Percent Effect” value was -61.04%. With O=C1CC(c2cccs2)c2cnn(C3CCCC3)c2N1 (configuration not stated) the “Percent Effect” value was 48.91%. In the case of COc1ccc(C(=O)Cn2cnnc2[S+](C)[O-])cc1Cl (configuration not stated), the “Percent Effect” value is reported as -30.86%. In the case of CCS(=O)(=O)N1CCOC2(COCCN(C(C)=O)C2)C1 (configuration not stated), the “Percent Effect” value is reported as -3.912%. Cc1cc(C(=O)N2C[C@@H]3CCCO[C@@H]3[C@H](N(C)C(C)C)C2)c(C)[nH]1 was tested, and the “Percent Effect” value was -3.882%. Cc1n[nH]c(C)c1CN(C)C(C(=O)O)c1ccc2c(c1)OCO2 (configuration not stated) was tested, and the “Percent Effect” value was 109.5%. For NC(=O)C1CCN(S(=O)(=O)c2cnn(-c3ccccc3)c2)CC1, the “Percent Effect” value was -7.83%. For CC(=O)N1CCCN(CCn2nc3ccccn3c2=O)CC1, the “Percent Effect” value was 104.1%. CC(C)OCc1ccc(CNc2cncc(-n3cccn3)n2)cc1 was tested, and the “Percent Effect” value was 123.9%. With O=C(c1ncn2c1CNS(=O)(=O)c1ccccc1-2)N1CCCCC1 the “Percent Effect” value was -12.5%. With CS(=O)(=O)CCCSCc1cc(F)cc(Br)c1 the “Percent Effect” value was -17.62%. For O=C(c1ccc(O)cn1)N1CCOC(c2ccc(Cl)c(Cl)c2)C1 (configuration not stated), the “Percent Effect” value was -8.844%. With Cc1ccc(CN2C[C@H](OCC3CCN(C)CC3)[C@H]3COC[C@H]32)o1 the “Percent Effect” value was 110.9%. With CCN1C[C@H]2C3(CCN(S(C)(=O)=O)CC3)CC[C@@]2(C(=O)N(C)C)C1.O=C(O)C(F)(F)F the “Percent Effect” value was -24.55%. With CCOCCC(=O)Nc1cc(C(N)=O)ccc1N1CCCC(C)C1 (configuration not stated) the “Percent Effect” value was -3.919%. For CS(=O)(=O)N1CCO[C@@H]2CN(C(=O)N3CCOCC3)CC[C@@H]2C1, the “Percent Effect” value was 93.86%. With COc1ccc(OC)c(NC(=O)N2CCCC2c2ccco2)c1 (configuration not stated) the “Percent Effect” value was -3.414%. In the case of N#CCCN(Cc1ccco1)C(=O)Cc1ccc(-n2cnnn2)cc1, the “Percent Effect” value is reported as -12.81%. CN1CCOCC2(CCN(Cc3ccc[nH]3)CC2)C1.O=C(O)C(F)(F)F.O=C(O)C(F)(F)F was tested, and the “Percent Effect” value was -3.282%. With O=C(O)CC(O)(CC(=O)O)C(=O)O.c1ccc([C@@H]2CN(Cc3cccnc3)C[C@H]2c2cc[nH]n2)cc1 the “Percent Effect” value was 104%. In the case of NS(=O)(=O)CCNC(=O)CCc1cc(Br)cs1, the “Percent Effect” value is reported as 1.171%. For CC(NC(=O)N(C)Cc1ccncc1)c1cn(-c2ccccc2)nn1 (configuration not stated), the “Percent Effect” value was -5.138%. In the case of CN(C)S(=O)(=O)c1csc(C(=O)N2CCC(C(N)=O)CC2)c1, the “Percent Effect” value is reported as 3.976%. With Cc1ccc(CN2CCCN(Cc3cscn3)CC2)cc1 the “Percent Effect” value was 8.803%. With CC(C)CS(=O)(=O)CCNC(=O)Nc1cccc2ncccc12 the “Percent Effect” value was 3.388%. With O=C(O)C(F)(F)F.O=S(=O)(C1CC1)N1C[C@H](Oc2ccccn2)[C@H]2OCCC[C@H]21 the “Percent Effect” value was 9.296%. Cc1cc2[nH]c(=O)c(=O)[nH]c2cc1S(=O)(=O)NC1CCCCC1 was tested, and the “Percent Effect” value was 114.9%. With COC(=O)c1cccc(S(=O)(=O)NC(=O)c2ccccc2F)c1 the “Percent Effect” value was 8.807%. CN(Cc1noc2c1CCCC2)C(=O)C1CCOc2ccccc2C1 (configuration not stated) was tested, and the “Percent Effect” value was -27.45%. In the case of Cc1ccc(C(=O)NCCNCC2CNc3ccnn3C2)cc1 (configuration not stated), the “Percent Effect” value is reported as -8.644%. CC1c2ncc(CNC(=O)C3CC3)n2CCN1Cc1ccsc1.O=C(O)C(F)(F)F (configuration not stated) was tested, and the “Percent Effect” value was 96.09%. For O=C(O)C(F)(F)F.O=S(=O)(C1CC1)N1CCO[C@H]2[C@@H](Oc3ncccc3F)CC[C@@H]21, the “Percent Effect” value was 120.5%. O=C(O)C(F)(F)F.O=C(O)C(F)(F)F.O=C(O)C(F)(F)F.c1coc(CN2C[C@@H]3OCCN(CCN4CCCC4)[C@@H]3C2)c1 was tested, and the “Percent Effect” value was -5.292%. For Cc1nsc(NC(=O)N2CCN(Cc3ccccc3F)C(=O)C2)n1, the “Percent Effect” value was -10.42%. With COCCOc1ccc(NC(=O)C2CCCN(C(N)=O)C2)cn1 (configuration not stated) the “Percent Effect” value was -6.192%. For Cc1oc(C(=O)O)cc1S(=O)(=O)Nc1ccc(Cl)c(Cl)c1, the “Percent Effect” value was -3.012%. For CCOc1ccc(C2CC(=O)NCc3nc(N)sc32)cc1CO (configuration not stated), the “Percent Effect” value was 4.923%. CCc1ncncc1C(=O)NC1CCc2nc(C)cn2C1 (configuration not stated) was tested, and the “Percent Effect” value was 106.8%. In the case of Cc1ccc(CN2CCC3(CC2)CC3CN(C)Cc2cccnc2)o1.O=C(O)C(F)(F)F.O=C(O)C(F)(F)F.O=C(O)C(F)(F)F (configuration not stated), the “Percent Effect” value is reported as 5.127%. For CC1N(CC2CC2)C(=O)COC12CCN(C(=O)c1cscn1)CC2 (configuration not stated), the “Percent Effect” value was -4.225%. CNc1cc(CNC(=O)c2ccccn2)nc(-c2ccncc2)n1 was tested, and the “Percent Effect” value was -12.05%. For CNC(=O)c1ccc(CNCc2ccc(SC)c(OC)c2)cc1, the “Percent Effect” value was -3.705%. With CC(=O)N1CCN2C[C@H](CO)[C@@H](c3ccccc3)[C@H]2C1 the “Percent Effect” value was 95.75%. For CC1CN(CCC(=O)NCCc2cccnc2)Cc2ccccc2O1 (configuration not stated), the “Percent Effect” value was 11.18%. In the case of COc1ccccc1CN1CC[C@H]2[C@@H](C1)[C@H](c1ccsc1)CN2C(C)=O, the “Percent Effect” value is reported as 109%. With CO[C@H]1COCCN(C(=O)c2ccc(F)cc2)C1 the “Percent Effect” value was 0.8542%. For NS(=O)(=O)c1ccc(NC(=O)CSc2ccc3c(c2)CCC3)cc1, the “Percent Effect” value was 16.99%. In the case of Cn1cc(C(=O)Nc2ccnc(Oc3ccccc3)c2)ccc1=O, the “Percent Effect” value is reported as -17.65%. With COc1c(F)cc(-c2cn(CCn3c(C)cc(C)nc3=O)nn2)cc1Cl the “Percent Effect” value was -4.684%. COCCn1c2c(ccc1=O)CCN(C(=O)C1CC=CC1)CC2 was tested, and the “Percent Effect” value was 102.1%. CC(=O)N1CCC2(CCN(CC3CCOC3)C2)CC1 (configuration not stated) was tested, and the “Percent Effect” value was 104%. CCC(NCc1ccccc1Cl)c1ccccc1OCC(=O)NC (configuration not stated) was tested, and the “Percent Effect” value was -10.16%. CC(C)N1CC[C@H](c2nc3ccc(C(F)(F)F)cc3[nH]2)C1 was tested, and the “Percent Effect” value was -4.029%. COc1ccc(OC2CCN(C(=O)C3CCCN(C)C3)CC2)cc1 (configuration not stated) was tested, and the “Percent Effect” value was 0.8407%. In the case of Cc1ccccc1SC1CCN(C(=O)[C@H]2[C@@H]3CNC[C@@H]32)CC1, the “Percent Effect” value is reported as -39.6%. With COC1CCCN(C(=O)NCc2ccc(C(=O)N(C)C(C)C)cc2)C1 (configuration not stated) the “Percent Effect” value was -8.588%. CSc1ccc2cc(CN(C)CCCN(C)C)c(=O)[nH]c2c1 was tested, and the “Percent Effect” value was -7.905%. With CCOCCCNCc1cc2c(C)cc(C)cc2n2c(=O)n(C)nc12 the “Percent Effect” value was 119.1%. With Cc1nc(NC2CCCC2)cc(C2CCN2C(=O)c2cccnc2)n1 (configuration not stated) the “Percent Effect” value was -5.726%. In the case of CC(C)NS(=O)(=O)c1cc(C(=O)O)cc(-c2ccccc2F)c1, the “Percent Effect” value is reported as 2.884%. In the case of Cc1nc(CO[C@H]2CN(C(=O)c3cnoc3C)[C@@H]3COC[C@H]23)cs1.O=C(O)C(F)(F)F, the “Percent Effect” value is reported as -46.26%. In the case of O=c1[nH]nc2c(N3CCOCC3)nccn12, the “Percent Effect” value is reported as 105.6%. For CN(Cc1ccno1)C(=O)c1cccc(CC2CCNCC2)c1, the “Percent Effect” value was -13.23%. With CCOC(=O)C1CCN(C(=O)c2cc(Br)ccc2-n2cnnn2)CC1 the “Percent Effect” value was 129.1%. Cc1nn(C)c(NC(=O)C2SCCc3ccccc32)c1C (configuration not stated) was tested, and the “Percent Effect” value was -51.32%. In the case of CS(=O)(=O)c1cncnc1C1CCCNC1.Cl (configuration not stated), the “Percent Effect” value is reported as 112%. CC1=C[C@@H](CNS(C)(=O)=O)[C@H](C(C)C)C[C@H]1CC(=O)NCCN(C)C was tested, and the “Percent Effect” value was 5.044%. In the case of c1c(CN2CCOCC2)nc2n1CCN(C1CCOCC1)C2, the “Percent Effect” value is reported as 79.69%. CC(NC(=O)Cn1ccc(=O)n(C)c1=O)c1cc(F)ccc1F (configuration not stated) was tested, and the “Percent Effect” value was 123.1%. With CCC(=O)N1CCC(c2nc(C)c3c(n2)N(C)CCC3)CC1 the “Percent Effect” value was 112.7%. Cc1noc(C(C)C)c1C(=O)NCCN1CCOCC1 was tested, and the “Percent Effect” value was 72.1%. In the case of O=C(c1ccoc1)N1CCCCC1c1nc[nH]n1 (configuration not stated), the “Percent Effect” value is reported as 11.28%. CN(Cc1nc(N2CCCC2)ncc1-c1ccncc1)C(=O)C(C)(C)C.Cl was tested, and the “Percent Effect” value was 94.15%. For COc1ccc2nc3n(c2c1)[C@@H](CNC(=O)c1cncnc1)COC3, the “Percent Effect” value was -25.15%. For Clc1ccc(NCc2nnc(C3CC3)o2)cc1Cl, the “Percent Effect” value was -1.785%. In the case of Cn1/c(=N/C(=O)CSCC(=O)Nc2nccs2)sc2ccccc21, the “Percent Effect” value is reported as -2.902%. In the case of CCCN(Cc1cccnc1)C1CC(C)(C)NC(C)(C)C1.O=C(O)CC(O)(CC(=O)O)C(=O)O, the “Percent Effect” value is reported as 90.76%. With O=C(CCc1cccnc1)N(Cc1ccsc1)CC1CCCO1 (configuration not stated) the “Percent Effect” value was -15.29%. In the case of Cn1cnc(-c2nc(C(=O)NCCN3CCCC3)c3ccccn23)c1, the “Percent Effect” value is reported as -11.17%. O=C(O)C(F)(F)F.O=C(c1cccnc1)N1CCc2ncnc(N3CCOCC3)c2CC1 was tested, and the “Percent Effect” value was 3.769%. CC(=O)N1C[C@@H](c2ccsc2)[C@@H]2CN(Cc3ccccc3)CC[C@@H]21 was tested, and the “Percent Effect” value was 3.604%. For Cc1cc(C)c(CCNC(=O)NCCCC(N)=O)c(C)c1, the “Percent Effect” value was -1.921%.
